Data: PubChem BioAssay (NCATS)
Inconclusive results are not listed. The source made the active and inactive calls. The call rests on the fitted dose curve; in most records, active means well fitted curve in the direction sought with a large enough effect; inconclusive means small, poorly fitted or top-dose-only effect, or another doubt; inactive means no such curve, though single readings can be large; an effect the other way counts as inactive or inconclusive.

Columns and labels:
[1] = Cellular Toxicity (caspase-3) Mesangial (AID 660); conditions: mesangial cells, normalized: DMSO 0%, 100 µM tamoxifen 100%; at 91.7 µM (top of the series);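 further: combined caspase 3 and 7 activity read by Caspase-Glo luminescence; cells exposed to compound for 16 h before the caspase read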
Procedure, shortened: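 Mesangial cells, 1000/well, 5 h settle at 37 °C; compound 16 h, 37 °C; Caspase-Glo 3/7 reagent 20 min RT; luminescence. Norm.: DMSO = 0%, tamoxifen 100 uM = 100%. AC50, Hill fit.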

[2] = Cellular Toxicity (caspase-3) SK-N-SH (AID 661);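 further: 0% = DMSO basal and 100% = 10 µM staurosporine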
Procedure, shortened: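 Human neuroblastoma SK-N-SH, 1500 cells/well, 5 hr pre-incubation, then compound 16 hr, 37 °C. Caspase-Glo 3/7 reagent, 1 hr RT, luminescence. Norm. to DMSO/10 uM staurosporine; Hill-fit AC50.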

[3] = Cellular Toxicity (caspase-3) N2a (AID 665);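 further: compound exposure lasted 16 h at 37 °C before readout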
Procedure, shortened: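 N2a cells, 1500/well, 5 h settle at 37 °C; cpd 16 h, 37 °C; Caspase-Glo 3/7, 1 h RT; luminescence. Norm: DMSO = 0, 10 uM staurosporine = 100%. AC50, Hill fit.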

[4] = Cellular Toxicity (caspase-3) NIH 3T3 (AID 666);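 further: caspase signal read after 16 h compound exposure; 0% = DMSO basal and 100% = 100 µM tamoxifen stimulation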
Procedure, shortened: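 Luminescence from aminoluciferin released by caspase-3/7 cleavage of a peptide substrate served as read-out. Mouse fibroblast NIH 3T3 cells were exposed to compounds over a concentration range for 16 hours, and AC50 values came from standard Hill modelling.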

[5] = Cellular Toxicity (caspase-3) Renal Proximal Tubule (AID 667); conditions: Potency: caspase-3 activation;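 further: cells exposed to compound for 16 hours at 37 °C before detection; 0% = DMSO basal and 100% = 10 µM staurosporine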
Procedure, shortened: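 Freshly isolated primary rat kidney proximal tubule cells, 1000/well, treated 16 hr at 37 °C, then Caspase-Glo 3/7 luminescence after 1 hr. Normalized to DMSO and 10 uM staurosporine; AC50 from Hill fit.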

[6] = target: Cytochrome P450 3A4 (Homo sapiens) (UniProt P08684); experiment: qHTS Assay for Inhibitors and Substrates of Cytochrome P450 3A4 (AID 884); further: on the % scale 0 is the no-effect control and ±100 the full control effect; nearly all actives have a fitted effect of over 50% in size
Chain of Cytochrome P450 3A4 (Homo sapiens) (P08684 whole entry, looked up): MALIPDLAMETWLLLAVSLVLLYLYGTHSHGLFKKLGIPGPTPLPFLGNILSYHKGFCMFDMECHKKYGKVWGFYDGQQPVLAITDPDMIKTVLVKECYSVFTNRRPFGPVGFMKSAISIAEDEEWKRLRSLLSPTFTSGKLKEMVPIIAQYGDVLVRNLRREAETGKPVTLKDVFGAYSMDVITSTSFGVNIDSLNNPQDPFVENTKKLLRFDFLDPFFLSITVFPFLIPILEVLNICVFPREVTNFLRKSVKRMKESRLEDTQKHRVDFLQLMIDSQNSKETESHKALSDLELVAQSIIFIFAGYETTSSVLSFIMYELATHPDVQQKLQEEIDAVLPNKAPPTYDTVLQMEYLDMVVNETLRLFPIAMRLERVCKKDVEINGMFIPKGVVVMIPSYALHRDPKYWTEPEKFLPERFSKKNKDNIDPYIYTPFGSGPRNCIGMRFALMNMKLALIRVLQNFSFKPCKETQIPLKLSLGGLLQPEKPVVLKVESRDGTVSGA
Procedure, shortened: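 20 nM human CYP3A4 with 25 uM Luciferin-PPXE (at KM) in 200 mM KPO4, preincubated 10 min with compound; NADPH regeneration started a 60 min RT reaction. Luciferin detected by luminescence, normalized to 57 uM ketoconazole as full inhibition.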

[7] = MultiTox-Fluor Cytotoxicity Assay - LYMP1-001 - Dead Cells (AID 946)
Procedure, shortened: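 Cytotoxicity as increased dead-cell protease fluorescence (bis-AAF-R110, 485/520 nm), read 60 min after MultiTox-Fluor reagent. Human lymphoblastoid line exposed 16 h; Hill-fitted AC50, with DMSO as 0% and 15 uM tetraoctylammonium bromide as 100%.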

[8] = MultiTox-Fluor Cytotoxicity Assay - LYMP1-001 - Live Cells (AID 947);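 further: 0% = DMSO only and full inhibition = tetraoctylammonium bromide control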
[9] = Cell Viability - LYMP1-002 - Assay at 16 hr (AID 948);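 further: 0% = DMSO alone and full effect = 92 µM tetraoctylammonium bromide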
Procedure, shortened: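 LYMP1-002 human lymphoblastoid cells, 2500/well, were treated with compounds for 16 hr at 37 C in complete medium. Viability was read as intracellular ATP by CellTiter-Glo luminescence, and AC50 was derived from a Hill fit to concentration-response data.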

[10] = MultiTox-Fluor Cytotoxicity Assay - LYMP1-002 - Live Cells (AID 955); further: on the % scale 0 is the no-effect control and ±100 the full control effect
Procedure, shortened: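 Read-out is live-cell protease activity (cell-permeant GF-AFC substrate, fluorescence Ex/Em=405/510), where a decrease indicates acute toxicity. Human lymphoblastoid cells were treated 16 hours at 37 C in a concentration series, and AC50 values came from standard Hill modelling.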

[11] = MultiTox-Fluor Cytotoxicity Assay - LYMP1-002 - Dead Cells (AID 960); further: nearly all actives have a fitted effect of over 60% in size
Procedure, shortened: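 LYMP1-002 cells 2500/well; 5 hr 37 C pre-incubation; compound 16 hr 37 C; MultiTox-Fluor reagent 60 min RT; dead-cell fluor Ex/Em 485/520. Norm. to DMSO (0%) vs 15 uM tetraoctylammonium bromide (100%); Hill AC50.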

[12] = MultiTox-Fluor Cytotoxicity Assay - LYMP1-003 - Dead Cells (AID 961); further: nearly all actives have a fitted effect of over 70% in size
Procedure, shortened: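 Dead-cell protease release, detected as bis-AAF-R110 fluorescence at 485/520 nm, was measured in LYMP1-003 cells after 16 h compound treatment at 37 C. AC50 values came from Hill-modeled qHTS curves normalized to DMSO (0%) and 15 uM tetraoctylammonium bromide (100%).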

[13] = MultiTox-Fluor Cytotoxicity Assay - LYMP1-003 - Live Cells (AID 962);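 further: cells exposed to compound for 16 hours at 37 °C; 0% = DMSO only and full loss = 92 µM tetraoctylammonium bromide; cytotoxic hits lower the live-cell protease signal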
Procedure, shortened: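 qHTS, 1536-well; 2500 cells/well LYMP1-003; 5 hr 37 C settle; cpd 16 hr 37 C; MultiTox-Fluor reagent 60 min RT; live-cell protease fluor. 405/510; Hill-fit AC50; tetraoctylammonium bromide pos. ctrl.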

[14] = Cell Viability - LYMP1-003 - Assay at 24 hr (AID 963);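 further: plate controls were DMSO only for no effect and tetraoctylammonium bromide positive control for full effect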
Procedure, shortened: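 Cells seeded at 2500/well, 5 hr at 37 C; compounds added; 24 hr at 37 C; CellTiter-Glo added, 30 min room temperature; luminescence read. Decrease in ATP taken as cytotoxicity, AC50 from Hill modelling.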

[15] = Cell Viability - LYMP1-003 - Assay at 40 hr (AID 964); further: on the % scale 0 is the no-effect control and ±100 the full control effect; nearly all actives have a fitted effect of over 60% in size
Procedure, shortened: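 Cells were seeded at 2500 per well and incubated 5 hr at 37 C. Compounds were added across a concentration series and left 40 hr at 37 C. CellTiter-Glo was added for 30 min at room temperature before luminescence reading.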

[16] = Cell Viability - LYMP2-003 (AID 965);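 further: cells exposed to compounds for 24 h before reading; 0% = DMSO only and full effect = 92 µM tetraoctylammonium bromide; nearly all actives have a fitted effect of over 50% in size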
Procedure, shortened: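 Human lymphoblastoid LYMP2-003 cells, 2500/well, exposed to compounds for 24 h at 37 C in complete medium. Viability read as intracellular ATP by CellTiter-Glo luminescence; AC50 from Hill-equation fits of qHTS concentration-response data.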

[17] = Cellular Toxicity (caspase-3) Hek293 (AID 664); conditions: HEK293 caspase-3 activation, DMSO = 0%, 100 µM tamoxifen = 100%; at 92.2 µM (top of the series);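 further: cells exposed to compound for 16 h at 37 °C before readout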
Procedure, shortened: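 Cells plated, 5 hr at 37 °C; compounds added; 16 hr at 37 °C; Caspase-Glo 3/7 reagent, 20 min RT; luminescence read. Activation expressed relative to DMSO and 100 uM tamoxifen, AC50 by Hill model.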

[18] = Cell Viability - LYMP2-001 (AID 921);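 further: 0% = DMSO only and full inhibition = tetraoctylammonium bromide control wells; nearly all actives have a fitted effect of over 70% in size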
Procedure, shortened: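 Human lymphoblastoid LYMP2-001 cells, 2500 per well, in complete medium, treated 24 h at 37 C. Viability from cellular ATP by CellTiter-Glo luminescence; AC50 from Hill-equation fits of qHTS concentration-response.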

O=C(O)c1ccc(CO)o1
inactive: caspase-3 activation [1] -0.701% | outcome [2] | outcome [3] | outcome [4] | Potency [5] | Potency [6] | outcome [7] | outcome [8] | outcome [9] | outcome [10] | outcome [11] | Potency [12] | Potency [13] | Potency [14] | Potency [15] | Potency [16]

ON=C1CCCCC1
inactive: caspase-3 activation [1] 0.894% | outcome [2] | caspase-3 activation [17] 2.27% | outcome [3] | outcome [4] | Potency [5] | Potency [6] | Potency [18] | outcome [7] | outcome [8] | outcome [9] | outcome [10] | outcome [11] | Potency [13] | Potency [14] | Potency [15] | Potency [16]

Cc1ccc2cccnc2c1
inactive: caspase-3 activation [1] 0.42% | outcome [2] | caspase-3 activation [17] 5.55% | outcome [3] | outcome [4] | Potency [5] | Potency [6] | Potency [18] | outcome [7] | outcome [8] | outcome [9] | outcome [10] | outcome [11] | Potency [12] | Potency [13] | Potency [14] | Potency [15] | Potency [16]

CC/C=C/C#N
inactive: caspase-3 activation [1] -0.969% | outcome [2] | caspase-3 activation [17] 1.85% | outcome [3] | outcome [4] | Potency [5] | Potency [6] | Potency [18] | outcome [7] | outcome [8] | outcome [9] | outcome [10] | outcome [11] | Potency [13] | Potency [14] | Potency [15] | Potency [16]

O=C(O)CN(CC(=O)O)CC(=O)O
inactive: caspase-3 activation [1] 1.04% | outcome [2] | caspase-3 activation [17] 0.365% | outcome [3] | outcome [4] | Potency [5] | Potency [6] | Potency [18] | outcome [7] | outcome [8] | outcome [9] | outcome [10] | Potency [12] | Potency [13] | Potency [14] | Potency [15] | Potency [16]

CCOCCOCC
inactive: caspase-3 activation [1] 0.404% | outcome [2] | caspase-3 activation [17] 4.51% | outcome [3] | outcome [4] | Potency [5] | Potency [6] | Potency [18] | outcome [7] | outcome [8] | outcome [9] | outcome [10] | Potency [12] | Potency [13] | Potency [14] | Potency [15] | Potency [16]

Cc1cccc2cccnc12
inactive: caspase-3 activation [1] -0.268% | outcome [2] | caspase-3 activation [17] -1.22% | outcome [3] | outcome [4] | Potency [5] | Potency [6] | Potency [18] | outcome [7] | outcome [8] | outcome [9] | outcome [10] | Potency [12] | Potency [13] | Potency [14] | Potency [15] | Potency [16]

CCc1ccccc1O
inactive: caspase-3 activation [1] -0.562% | outcome [2] | caspase-3 activation [17] -1.55% | outcome [3] | outcome [4] | Potency [5] | Potency [6] | Potency [18] | outcome [7] | outcome [8] | outcome [9] | outcome [10] | Potency [12] | Potency [13] | Potency [14] | Potency [15] | Potency [16]

Cc1ccc2ccccc2c1[N+](=O)[O-]
inactive: caspase-3 activation [1] 0.0968% | outcome [2] | caspase-3 activation [17] -2.81% | outcome [3] | outcome [4] | Potency [5] | Potency [6] | Potency [18] | outcome [7] | outcome [8] | outcome [9] | outcome [10] | outcome [11] | Potency [12] | Potency [13] | Potency [14] | Potency [15] | Potency [16]

CC/C=C1/OC(=O)c2ccccc21
inactive: caspase-3 activation [1] 0.157% | outcome [2] | outcome [4] | Potency [5] | Potency [6] | Potency [18] | outcome [7] | outcome [8] | outcome [9] | outcome [10] | outcome [11] | Potency [12] | Potency [13] | Potency [14] | Potency [15]

C[C@@H]1CC2(OC[C@]3(C)O[C@H]23)O[C@H]2C[C@@]3(C)[C@@H]4CC[C@H]5C(C)(C)C(O[C@@H]6OC[C@@H](O)[C@H](O)[C@H]6O)CC[C@@]56C[C@@]46CC[C@]3(C)[C@@H]12 (some centres not stated)
inactive: caspase-3 activation [1] 2.15% | outcome [2] | caspase-3 activation [17] 3.04% | outcome [3] | outcome [4] | Potency [5] | Potency [6] | Potency [18] | outcome [7] | outcome [8] | outcome [9] | outcome [10] | Potency [12] | Potency [13] | Potency [14] | Potency [15] | Potency [16]

CNc1ccc([N+](=O)[O-])cc1
inactive: caspase-3 activation [1] 0.0307% | outcome [2] | caspase-3 activation [17] -2.51% | outcome [3] | outcome [4] | Potency [5] | Potency [6] | Potency [18] | outcome [7] | outcome [8] | outcome [9] | outcome [10] | Potency [12] | Potency [13] | Potency [14] | Potency [15] | Potency [16]

CC(N)CN (configuration not stated)
inactive: caspase-3 activation [1] 2.7% | outcome [2] | outcome [3] | outcome [4] | Potency [5] | Potency [6] | Potency [18] | outcome [7] | outcome [9] | outcome [10] | outcome [11] | Potency [12] | Potency [13] | Potency [14] | Potency [15] | Potency [16]

Cc1ccc(C#N)cc1
inactive: caspase-3 activation [1] -0.175% | outcome [2] | outcome [4] | Potency [5] | Potency [6] | Potency [18] | outcome [7] | outcome [8] | outcome [9] | outcome [10] | Potency [12] | Potency [13] | Potency [14] | Potency [15] | Potency [16]

CC(=O)CCc1ccccc1
inactive: caspase-3 activation [1] -0.0155% | outcome [2] | caspase-3 activation [17] 0.352% | outcome [3] | outcome [4] | Potency [5] | Potency [6] | Potency [18] | outcome [7] | outcome [9] | outcome [10] | outcome [11] | Potency [13] | Potency [14] | Potency [15] | Potency [16]

Nc1c(Cl)cc(Cl)cc1Cl
inactive: caspase-3 activation [1] 0.75% | outcome [2] | caspase-3 activation [17] -0.377% | outcome [3] | outcome [4] | Potency [5] | Potency [6] | Potency [18] | outcome [7] | outcome [9] | outcome [10] | outcome [11] | Potency [12] | Potency [13] | Potency [14] | Potency [15] | Potency [16]
